Assay outcomes deposited in PubChem by National Center for Advancing Translational Sciences (NCATS).
PI4K2A inh: blocks human PI4K2A kinase activity | Q9BTU6 | purified PI4K2A, ADP-Glo luminescence, 1 h; stronger effect = lower value | activity change, negative = inhibition, % at 76.9 µM | hit rate 0.13% among 420,000 | AID 1346378; in the data active means activity change below about -50%; inconclusive means mostly about -30% to -49%
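In this quantitative HTS, ADP production by PI4K2A was quantified luminescently after 1 h at ambient temperature; 100 microM adenosine served as plate-quality control.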
PGK inhibitor: T. brucei PGK inhibition | P07378 | PGK/GAPDH coupled, Kinase-Glo luminescence, 60 min | Potency, µM (top dose mostly 57.5 µM), usual class: inhibitors | hit rate 0.043% among 380,000 | AID 602233; further: nearly all actives have a fitted effect of over 60% in size
Target sequence (P07378 whole entry, looked up): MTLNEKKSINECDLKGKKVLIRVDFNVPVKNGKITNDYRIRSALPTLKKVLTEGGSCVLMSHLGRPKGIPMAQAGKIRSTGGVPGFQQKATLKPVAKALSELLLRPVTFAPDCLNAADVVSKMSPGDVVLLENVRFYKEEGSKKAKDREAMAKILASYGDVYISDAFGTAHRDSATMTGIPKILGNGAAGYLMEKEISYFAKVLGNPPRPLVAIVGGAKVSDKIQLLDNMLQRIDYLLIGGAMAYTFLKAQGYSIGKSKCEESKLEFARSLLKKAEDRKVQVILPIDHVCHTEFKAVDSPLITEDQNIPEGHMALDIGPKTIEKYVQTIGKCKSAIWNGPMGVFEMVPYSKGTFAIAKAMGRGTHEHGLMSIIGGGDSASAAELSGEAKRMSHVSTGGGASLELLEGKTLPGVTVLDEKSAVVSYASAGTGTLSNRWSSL
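Luminescent ATP detection (Kinase-Glo Plus) follows a 60-minute room-temperature incubation, with wells lacking PGK as controls. Buffer: 100 mM TEA (pH 7.6), 5 mM MgCl2, 0.01% Tween-20. Coupling enzyme GAPDH (100 nM final) supplies unstable 1,3-BPG in-well.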
Pin1 inh: inhibitors of human Pin1; Potency, µM (highest dose often 115 µM), actives largely listed as inhibitors; Q13526; hit rate 0.009% among 390,000; Pin1 FP peptide displacement, HiFluor488, 10 min; active means well fitted inhibition curve with a large enough effect in the polarisation, with a control signal flat, not every such curve was filed as active; inconclusive means small, poorly fitted or top-dose-only effect, or effect the other way, or a change in a side signal; inactive means no such curve, though single readings can be large or run the other way; the % refers to the polarisation
Target sequence (Q13526 whole entry, looked up): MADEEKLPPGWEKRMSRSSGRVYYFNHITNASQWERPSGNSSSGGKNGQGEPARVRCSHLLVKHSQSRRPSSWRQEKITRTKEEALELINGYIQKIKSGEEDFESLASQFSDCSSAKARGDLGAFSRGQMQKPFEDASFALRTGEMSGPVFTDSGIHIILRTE
KAT2A inh: inhibitors of human GCN5L2 histone acetyltransferase; hit rate 0.21% among 390,000; GCN5L2 HAT assay, ThioGlo1 CoA-SH fluorescence; Q92830; Potency, µM (series often up to 58.9 µM), usual class: inhibitors
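ThioGlo1-coupled HAT assay: 20nM GCN5L2, 70uM acetyl-CoA, 75uM H3(1-25) peptide, pH 7.5. Fluorescence read at 340/540nm at start and after 20 min at room temperature.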
PI5P4Ka inh: PI5P4K alpha (human) kinase inhibition; P48426; PI5P4Kalpha enzyme, ADP-Glo luminescence, 60 min; stronger effect = lower value; max response, %; hit rate 1.2% among 330,000; active means max response of -50% or lower; inconclusive means between -30% and -50%; inactive means -30% or higher; further: value at the top dose of about 77 µM
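Controls without substrate or without enzyme flank wells where PI5P4Kalpha converts substrate using 5 microM ATP (final). Incubation lasts 60 minutes at room temperature; ADP formed is read by ADP-Glo luminescence.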
RGS12 GoLoco inh: RGS12 GoLoco-Gai1 interaction inhibition. P63096. Gai1:RGS12 GoLoco peptide FP, rhodamine, 10 min. Potency, µM (series often up to 61.6 µM), most hits filed as inhibitors. hit rate 0.44% among 230,000; active means well fitted inhibition curve with a large enough effect, not every such curve was filed as active; inactive means no such curve, though single readings can be large or run the other way; further: nearly all actives have a fitted effect of over 30% in size
Hits are given with their value; . = inactive; ? = inconclusive; / = no result shown; [ ] = another dose, or the depositor's remark. Rows were chosen to be rich in hits. Some 1.2% of all compounds tested hit in one or more screens of this group. Unless noted, the call rests on the fitted dose curve; in most records, active means well fitted curve in the direction sought with a large enough effect; inconclusive means small, poorly fitted or top-dose-only effect, or another doubt; inactive means no such curve, though single readings can be large; an effect the other way counts as inactive or inconclusive.

SMILES | PI4K2A inh | PGK inhibitor | Pin1 inh | KAT2A inh | PI5P4Ka inh | RGS12 GoLoco inh
CCCCCCCc1c(O)nc(SCCN(C)C)[nH]c1=O | . | . | . | . | . | .
O=C1CC(=O)N(Cc2cccs2)C(=O)N1 | . | . | ? | . | ? | .
CC(=O)Nc1ccc(N=Cc2c(O)c(C(=O)Nc3ccccc3)cc3ccccc23)cc1 | . | . | ? | . | . | 14µM
COC(=O)[C@@]12CCCN1[C@H](c1ccc(-c3ccccc3)c(OC)c1)[C@H]1C(=O)N(C)C(=O)[C@H]12 | . | . | . | . | . | /
O=C(O)c1cccc(CN2C(=O)c3ccccc3C2=O)c1 | . | . | . | . | . | /
COc1cccc(-n2c(CNC(=O)OC(C)(C)C)n[nH]c2=S)c1 | . | . | . | . | . | /
CC(CC(=O)O)NCC1COc2ccccc2O1 (stereo unspecified) | . | . | . | / | . | /
Cc1ccc(-c2csc(NC(=O)/C=C/c3ccco3)c2C(=O)O)cc1 | . | . | ? | . | -71 | .
COc1cc(OC)c2c(O)c3c(c(-c4c5c(c(O)c6c(OC)cc(OC)cc46)CO[C@@H](C)[C@H]5O)c2c1)[C@H](O)[C@H](C)OC3 | ? | . | ? | ? | -90 | .
N#Cc1c(N)nc(N)nc1Nc1ccc(Br)cc1 | . | . | . | . | -52 | .
CNc1ccc(O)cc1 | / | / | / | / | / | 5.6µM
Cc1nc2ccccn2c(=O)c1NC(=O)c1ccccc1Cl | . | . | . | . | / | /
N#C/C(=C(/O)c1ccc(-c2cccc([N+](=O)[O-])c2)o1)c1nc2ccccc2s1 | . | . | . | ? | -53 | .
CCC1(OC(=O)CN(C)C)C(=O)OCc2c1cc1n(c2=O)Cc2cc3c(N)cccc3nc2-1 (stereo unspecified) | -62 | . | ? | / | . | /
O=C1CC(=O)N(Cc2ccco2)C(=S)N1 | ? | ? | ? | 18µM | ? | .
O=C(COc1cccnc1[N+](=O)[O-])Nc1ncc(Cl)cc1Cl | . | . | ? | ? | -71 | /
O=c1c2c(-c3cccs3)csc2[nH]c(=S)n1-c1ccccc1 | . | . | . | . | ? | .
Cc1ccc(N=Cc2cc(Cc3ccccc3Cl)cc([N+](=O)[O-])c2O)c(O)c1 | ? | ? | ? | ? | -68.9 | .
C/C(=N\NC(=O)Cc1c[nH]c2ccccc12)c1ccc2ccccc2c1 | . | . | . | . | -53 | .
Cc1ccccc1-n1sc2cc(F)ccc2c1=O | . | . | . | 1.3µM | -88 | 28µM
Nc1ccc(C(=O)O)c(O)c1 (tested in a mixture with another compound) | / | / | / | / | / | 28µM
O=C1CC(=O)N(Cc2ccco2)C(=O)N1 | ? | 5µM | ? | . | / | .
Fc1ccc(Nc2ccnc(-c3ccc4c(c3)OCO4)n2)cc1 | / | / | / | 28µM | / | .
COc1cccc(Cn2cc(C(=O)c3ccccc3)c(=O)c3cc4c(cc32)OCO4)c1 | . | . | . | . | / | /
O=C(CCc1nc2ccccc2c(=O)[nH]1)OCc1ccc(-c2ccccc2)cc1 | . | . | . | . | . | .
SMILES | PI4K2A inh | PGK inhibitor | Pin1 inh | KAT2A inh | PI5P4Ka inh | RGS12 GoLoco inh
Nc1ccc(-c2ccc(N)c(O)c2)cc1O | / | / | / | / | / | .
CN(C)CCNC(=S)Nc1cccc(Cl)c1 | -51 | . | . | . | . | .
O=c1cc2oc3cc(O)c(O)cc3c(-c3ccccc3[N+](=O)[O-])c-2cc1O | ? | ? | . | . | -61 | /
Cc1ccc(-c2cc(C(=O)NCCN3CCOCC3)c3ccccc3n2)o1 | . | . | . | 13µM | . | /
COc1cc(CCc2ccccc2)c(C(=O)O)c(O)c1CC=C(C)C | . | . | / | / | . | /
C[n+]1cccc2c(Br)ccc([O-])c21 | -61 | . | ? | . | . | .
COc1ccccc1C(=O)Nc1cc(-c2cccc(Br)c2)nn1-c1ccccc1 | . | . | . | . | / | /
COc1cccc2c1C(=N)c1c(O)c3c(c(O)c1C2=O)C[C@](O)(C(C)=O)C[C@@H]3O[C@H]1C[C@H](N)[C@@H](O)[C@H](C)O1 | / | / | / | / | / | .[14.2 µM]
Cc1c(N=Nc2c(-c3ccc([N+](=O)[O-])cc3)[nH]n(C(N)=S)c2=O)cccc1[N+](=O)[O-] | . | . | / | . | -62 | .
O=C(/C=C/c1ccco1)NC(=S)Nc1cccc(C(=O)O)c1 | . | ? | ? | . | -74 | /
Cc1cc(C)n(CCC(=O)Nc2ccc(Cl)cc2)n1 | . | . | . | . | / | /
O=C(c1ccco1)N1CCN(Cc2ccc(Cl)cc2)CC1 | -65 | . | . | . | . | .
COc1ccc(-c2cc(C(=O)Nc3c(C(=O)c4ccc(Cl)cc4)oc4ccccc34)no2)cc1 | . | . | . | . | / | /
CC(NC(=O)Nc1ccccc1C(F)(F)F)c1c(-n2cccc2)sc2c1CCCC2 (stereo unspecified) | . | . | . | . | / | /
COc1cccc2c1C(=O)c1c(O)c3c(c(O)c1C2=O)C[C@](O)(C(C)=O)C[C@H]3O[C@@H]1C[C@H](N)[C@H](O)[C@H](C)O1 | / | / | / | . | / | 3.2µM
COc1ccc2nc(NC(=O)c3ccc(-c4cccc([N+](=O)[O-])c4)o3)sc2c1 | / | / | / | . | / | 2.2µM
CCCc1ccc(C(=O)O/N=C(\N)c2ccccn2)cc1 | -85 | ? | . | . | -65 | /
CC(=O)Nc1ccc2c(=O)n(-c3ccccc3)sc2c1 | . | . | / | / | -105 | /
O=[N+]([O-])c1ccc2c(c1)-c1ccccc1C2O (stereo unspecified) | . | . | / | / | -69 | /
Cc1nonc1C(=O)N/N=C/c1ccc(O)cc1O | -79 | ? | . | . | . | .
COc1ccc2sc(C)[n+](C)c2c1 | . | . | . | . | . | .
CCCn1c(-c2ccc(F)cc2)nc2c(N3CCN(C)CC3)nc(C)nc21 | / | / | / | / | / | .
Cc1ccc(C(=O)N/C(=C/c2ccco2)C(=O)Nc2cccc(C(=O)O)c2)cc1 | . | . | ? | . | -53 | /
COc1ccc(C(=O)O/N=C(\N)c2ccccc2)cc1 | -67 | ? | . | . | ? | /
Cc1nc(C)c(-c2ccc(SCC(=O)Nc3ccc(C)c(F)c3)nn2)s1 | . | . | . | . | / | /
SMILES | PI4K2A inh | PGK inhibitor | Pin1 inh | KAT2A inh | PI5P4Ka inh | RGS12 GoLoco inh
COc1ccccc1CNc1nc(NCc2ccccc2F)c2sccc2n1 | . | / | / | / | ? | /
Cc1ccsc1C(=O)N/N=C/c1ccc2c(c1)OCO2 | -53.6 | ? | . | . | . | .
CNc1nc(OC)nc(N(C#N)CN2C(=O)c3ccccc3S2(=O)=O)n1 | . | . | . | . | . | .
Cc1cc(C(=O)COc2ccc(C#N)cc2)c(C)n1C1CC1 | . | . | . | . | . | /
CC(C)(C)C(=O)C1C(=O)c2ccccc2C1=O | / | / | / | / | / | 10µM
S=C(NNC(=S)Nc1ccccc1)Nc1ccccc1 | . | . | . | . | . | /
